{"source": "paper PMC12820563", "about": "“FoxP3 forms a head-to-head dimer in vivo and stabilizes its multimerization on adjacent microsatellites”", "note": "The full ranking holds about 16,000 sequences; the median of “rpm ratio (pull-down/input)” is about 0.5, and the highest 2% start at about 5.5. For the sample, the highest values were picked, then their nearest neighbours and some sequences at random."}
{"biological_target": "T1, MBP-FoxP3dN (Mus musculus, UniProt Q99JB6 188-423)", "T1 sequence": "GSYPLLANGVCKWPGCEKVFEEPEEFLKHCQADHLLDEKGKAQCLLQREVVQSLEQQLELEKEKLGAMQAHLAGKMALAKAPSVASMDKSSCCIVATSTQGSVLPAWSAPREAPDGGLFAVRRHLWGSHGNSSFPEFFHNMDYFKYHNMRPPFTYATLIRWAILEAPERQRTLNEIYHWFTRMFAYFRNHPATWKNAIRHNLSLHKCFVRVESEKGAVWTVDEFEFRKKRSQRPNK", "experiment": "PD-seq (MBP pull-down with sequencing); 20 mM Tris-HCl pH 7.5, 100 mM NaCl, 1.5 mM MgCl2, 0.4 uM protein, 0.1 uM dsDNA library, 30 min, room temperature, amylose pull-down; high values mean tight binding", "conditions": "protein: recombinant; tags: His6-MBP; chain copies: 2; dsDNA, one strand shown", "summary_of_the_method": "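Binding is given as reads-per-million enrichment, pull-down over input, with replicates pooled. The bait was an N-terminus-lacking mouse FoxP3 or FoxP1 fragment with a His6-MBP tag, expressed in E. coli and used at 0.4 µM with 0.1 µM Klenow-filled degenerate double-stranded DNA library for 30 min at room temperature in Tris pH 7.5 buffer with NaCl and MgCl2. Amylose resin pull-down with three washes was followed by proteinase K release, PCR barcoding and Illumina sequencing.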"}
{"sequence": "GATGATTGTTCTCCCAGCTGATGAATTCCGCTGTTCGAGTAAACAAATTTTCCTAATCTTTCTGTTCAAGCGCCATCTAC", "binding signal": "1.28 RPM ratio (pull-down/input)"}
{"sequence": "GATGATTGTTCTCCCAGCTGATGAATTCAGGCGATCGAGTAAACAAATTTTCCTAATCTTTCTGTTCAAGCGCCATCTAC", "binding signal": "0.508 RPM ratio (pull-down/input)"}
{"sequence": "GATGATTGTTCTCCCAGCTGATGAATTTTTTGCTTCGAGTAAACAAATTTTCCTAATCTTTCTGTTCAAGCGCCATCTAC", "binding signal": "0.306 RPM ratio (pull-down/input)"}
{"sequence": "GATGATTGTTCTCCCAGCTGATGAATTTATTTCTTCGAGTAAACAAATTTTCCTAATCTTTCTGTTCAAGCGCCATCTAC", "binding signal": "3.01 RPM ratio (pull-down/input)"}
{"sequence": "GATGATTGTTCTCCCAGCTGATGAATTGTAAACATCGAGTAAACAAATTTTCCTAATCTTTCTGTTCAAGCGCCATCTAC", "binding signal": "5.2 RPM ratio (pull-down/input)"}
{"sequence": "GATGATTGTTCTCCCAGCTGATGAATTTGCCGCATCGAGTAAACAAATTTTCCTAATCTTTCTGTTCAAGCGCCATCTAC", "binding signal": "1.35 RPM ratio (pull-down/input)"}
{"sequence": "GATGATTGTTCTCCCAGCTGATGAATTTCGTGCATCGAGTAAACAAATTTTCCTAATCTTTCTGTTCAAGCGCCATCTAC", "binding signal": "1.22 RPM ratio (pull-down/input)"}
{"sequence": "GATGATTGTTCTCCCAGCTGATGAATTTTTTGGCTCGAGTAAACAAATTTTCCTAATCTTTCTGTTCAAGCGCCATCTAC", "binding signal": "0.204 RPM ratio (pull-down/input)"}
{"sequence": "GATGATTGTTCTCCCAGCTGATGAATTACGTGCCTCGAGTAAACAAATTTTCCTAATCTTTCTGTTCAAGCGCCATCTAC", "binding signal": "0.855 RPM ratio (pull-down/input)"}
{"sequence": "GATGATTGTTCTCCCAGCTGATGAATTGTCTCATTCGAGTAAACAAATTTTCCTAATCTTTCTGTTCAAGCGCCATCTAC", "binding signal": "0.539 RPM ratio (pull-down/input)"}
{"sequence": "GATGATTGTTCTCCCAGCTGATGAATTTAGCATTTCGAGTAAACAAATTTTCCTAATCTTTCTGTTCAAGCGCCATCTAC", "binding signal": "6.35 RPM ratio (pull-down/input)"}
{"sequence": "GATGATTGTTCTCCCAGCTGATGAATTTCGCCTCTCGAGTAAACAAATTTTCCTAATCTTTCTGTTCAAGCGCCATCTAC", "binding signal": "6.04 RPM ratio (pull-down/input)"}
{"sequence": "GATGATTGTTCTCCCAGCTGATGAATTAGCCGACTCGAGTAAACAAATTTTCCTAATCTTTCTGTTCAAGCGCCATCTAC", "binding signal": "0.205 RPM ratio (pull-down/input)"}
{"sequence": "GATGATTGTTCTCCCAGCTGATGAATTACGCAGCTCGAGTAAACAAATTTTCCTAATCTTTCTGTTCAAGCGCCATCTAC", "binding signal": "1.78 RPM ratio (pull-down/input)"}
{"sequence": "GATGATTGTTCTCCCAGCTGATGAATTTGTATACTCGAGTAAACAAATTTTCCTAATCTTTCTGTTCAAGCGCCATCTAC", "binding signal": "7.1 RPM ratio (pull-down/input)"}
{"sequence": "GATGATTGTTCTCCCAGCTGATGAATTCACGTCATCGAGTAAACAAATTTTCCTAATCTTTCTGTTCAAGCGCCATCTAC", "binding signal": "0.59 RPM ratio (pull-down/input)"}
{"sequence": "GATGATTGTTCTCCCAGCTGATGAATTGGGCATTTCGAGTAAACAAATTTTCCTAATCTTTCTGTTCAAGCGCCATCTAC", "binding signal": "5.5 RPM ratio (pull-down/input)"}
{"sequence": "GATGATTGTTCTCCCAGCTGATGAATTAAACCTTTCGAGTAAACAAATTTTCCTAATCTTTCTGTTCAAGCGCCATCTAC", "binding signal": "0.318 RPM ratio (pull-down/input)"}
{"sequence": "GATGATTGTTCTCCCAGCTGATGAATTGTTTATATCGAGTAAACAAATTTTCCTAATCTTTCTGTTCAAGCGCCATCTAC", "binding signal": "5.7 RPM ratio (pull-down/input)"}
{"sequence": "GATGATTGTTCTCCCAGCTGATGAATTTATGCATTCGAGTAAACAAATTTTCCTAATCTTTCTGTTCAAGCGCCATCTAC", "binding signal": "7.56 RPM ratio (pull-down/input)"}
{"sequence": "GATGATTGTTCTCCCAGCTGATGAATTATTGTTTTCGAGTAAACAAATTTTCCTAATCTTTCTGTTCAAGCGCCATCTAC", "binding signal": "3.7 RPM ratio (pull-down/input)"}
{"sequence": "GATGATTGTTCTCCCAGCTGATGAATTGTGCTTGTCGAGTAAACAAATTTTCCTAATCTTTCTGTTCAAGCGCCATCTAC", "binding signal": "5.16 RPM ratio (pull-down/input)"}
{"sequence": "GATGATTGTTCTCCCAGCTGATGAATTGGTTGTGTCGAGTAAACAAATTTTCCTAATCTTTCTGTTCAAGCGCCATCTAC", "binding signal": "5.42 RPM ratio (pull-down/input)"}
{"sequence": "GATGATTGTTCTCCCAGCTGATGAATTTGCTTGGTCGAGTAAACAAATTTTCCTAATCTTTCTGTTCAAGCGCCATCTAC", "binding signal": "5.74 RPM ratio (pull-down/input)"}
{"sequence": "GATGATTGTTCTCCCAGCTGATGAATTATTGTTATCGAGTAAACAAATTTTCCTAATCTTTCTGTTCAAGCGCCATCTAC", "binding signal": "3.55 RPM ratio (pull-down/input)"}
{"sequence": "GATGATTGTTCTCCCAGCTGATGAATTCCTATTGTCGAGTAAACAAATTTTCCTAATCTTTCTGTTCAAGCGCCATCTAC", "binding signal": "0.764 RPM ratio (pull-down/input)"}
{"sequence": "GATGATTGTTCTCCCAGCTGATGAATTCTTAGCCTCGAGTAAACAAATTTTCCTAATCTTTCTGTTCAAGCGCCATCTAC", "binding signal": "0.373 RPM ratio (pull-down/input)"}
{"sequence": "GATGATTGTTCTCCCAGCTGATGAATTTCCCATGTCGAGTAAACAAATTTTCCTAATCTTTCTGTTCAAGCGCCATCTAC", "binding signal": "0.287 RPM ratio (pull-down/input)"}
{"sequence": "GATGATTGTTCTCCCAGCTGATGAATTGAGCGCATCGAGTAAACAAATTTTCCTAATCTTTCTGTTCAAGCGCCATCTAC", "binding signal": "1.34 RPM ratio (pull-down/input)"}
{"sequence": "GATGATTGTTCTCCCAGCTGATGAATTATTAGCGTCGAGTAAACAAATTTTCCTAATCTTTCTGTTCAAGCGCCATCTAC", "binding signal": "0.786 RPM ratio (pull-down/input)"}
{"sequence": "GATGATTGTTCTCCCAGCTGATGAATTTCTAATTTCGAGTAAACAAATTTTCCTAATCTTTCTGTTCAAGCGCCATCTAC", "binding signal": "0.301 RPM ratio (pull-down/input)"}
{"sequence": "GATGATTGTTCTCCCAGCTGATGAATTTCTTTATTCGAGTAAACAAATTTTCCTAATCTTTCTGTTCAAGCGCCATCTAC", "binding signal": "1.53 RPM ratio (pull-down/input)"}
{"sequence": "GATGATTGTTCTCCCAGCTGATGAATTTCTTTGTTCGAGTAAACAAATTTTCCTAATCTTTCTGTTCAAGCGCCATCTAC", "binding signal": "2.28 RPM ratio (pull-down/input)"}
{"sequence": "GATGATTGTTCTCCCAGCTGATGAATTTTGCTATTCGAGTAAACAAATTTTCCTAATCTTTCTGTTCAAGCGCCATCTAC", "binding signal": "5.16 RPM ratio (pull-down/input)"}
{"sequence": "GATGATTGTTCTCCCAGCTGATGAATTCGCCATTTCGAGTAAACAAATTTTCCTAATCTTTCTGTTCAAGCGCCATCTAC", "binding signal": "1.75 RPM ratio (pull-down/input)"}
{"sequence": "GATGATTGTTCTCCCAGCTGATGAATTTGCCATCTCGAGTAAACAAATTTTCCTAATCTTTCTGTTCAAGCGCCATCTAC", "binding signal": "2.56 RPM ratio (pull-down/input)"}
{"sequence": "GATGATTGTTCTCCCAGCTGATGAATTCACGCATTCGAGTAAACAAATTTTCCTAATCTTTCTGTTCAAGCGCCATCTAC", "binding signal": "5.67 RPM ratio (pull-down/input)"}
{"sequence": "GATGATTGTTCTCCCAGCTGATGAATTAGGTAGTTCGAGTAAACAAATTTTCCTAATCTTTCTGTTCAAGCGCCATCTAC", "binding signal": "0.919 RPM ratio (pull-down/input)"}
{"sequence": "GATGATTGTTCTCCCAGCTGATGAATTTGGTGTGTCGAGTAAACAAATTTTCCTAATCTTTCTGTTCAAGCGCCATCTAC", "binding signal": "3.91 RPM ratio (pull-down/input)"}
{"sequence": "GATGATTGTTCTCCCAGCTGATGAATTATGCCATTCGAGTAAACAAATTTTCCTAATCTTTCTGTTCAAGCGCCATCTAC", "binding signal": "5.9 RPM ratio (pull-down/input)"}
{"sequence": "GATGATTGTTCTCCCAGCTGATGAATTTCATTGGTCGAGTAAACAAATTTTCCTAATCTTTCTGTTCAAGCGCCATCTAC", "binding signal": "1.11 RPM ratio (pull-down/input)"}
{"sequence": "GATGATTGTTCTCCCAGCTGATGAATTAAAGTGTTCGAGTAAACAAATTTTCCTAATCTTTCTGTTCAAGCGCCATCTAC", "binding signal": "0.592 RPM ratio (pull-down/input)"}
{"sequence": "GATGATTGTTCTCCCAGCTGATGAATTCTGGCATTCGAGTAAACAAATTTTCCTAATCTTTCTGTTCAAGCGCCATCTAC", "binding signal": "4.83 RPM ratio (pull-down/input)"}
{"sequence": "GATGATTGTTCTCCCAGCTGATGAATTTGTCTTCTCGAGTAAACAAATTTTCCTAATCTTTCTGTTCAAGCGCCATCTAC", "binding signal": "4.22 RPM ratio (pull-down/input)"}
{"sequence": "GATGATTGTTCTCCCAGCTGATGAATTTCTTCACTCGAGTAAACAAATTTTCCTAATCTTTCTGTTCAAGCGCCATCTAC", "binding signal": "0.269 RPM ratio (pull-down/input)"}
